# Data published in the supplement of paper PMC10849652.
# Of roughly 7,900 targets only a part is listed; those with a hit were picked by preference. About 0.6% of all pairs of compound and target were hits.
# Compound: Cc1cccc(CC(=O)N2CCc3c2ccc(-c2cn(C)c4ncnc(N)c24)c3F)n1
# Assay: log2 fold change, soluble protein after heating vs DMSO (PISA); higher = thermal stabilisation; K562 cells, 10 uM, 30 min; active = over 0.2 and 3.5 SD of the protein, either way, in both replicates (recomputed)
# How it was run: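 Soluble protein was defined as the supernatant after 21,000xg for 90 min. It came from K562 cells at 2×10^6 cells/mL given 10 μM compound for 30 min, heated in aliquots for 3 min across 48°C-58°C, pooled, and extracted in PBS with 0.5% NP-40 at 4°C, and was quantified by TMTpro 16plex LC-MS/MS with equalised channel sums. Thermal stability against control samples, from duplicates, is reported as log2 fold change.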
# Chain of UniProt P33552 (P33552 whole entry, looked up): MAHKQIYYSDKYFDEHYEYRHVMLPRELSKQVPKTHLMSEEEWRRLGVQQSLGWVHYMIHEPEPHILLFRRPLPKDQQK
# Chain of UniProt P30281 (P30281 whole entry, looked up): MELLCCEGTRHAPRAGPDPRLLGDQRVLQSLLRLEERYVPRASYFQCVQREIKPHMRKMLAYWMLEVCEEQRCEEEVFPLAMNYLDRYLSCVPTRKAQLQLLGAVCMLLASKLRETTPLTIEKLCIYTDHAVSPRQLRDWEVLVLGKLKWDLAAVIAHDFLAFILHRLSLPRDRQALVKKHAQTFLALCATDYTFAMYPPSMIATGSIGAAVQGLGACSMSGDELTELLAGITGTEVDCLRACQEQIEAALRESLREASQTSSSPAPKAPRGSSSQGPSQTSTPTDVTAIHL
# Chain of UniProt Q9UHN6 (Q9UHN6 whole entry, looked up): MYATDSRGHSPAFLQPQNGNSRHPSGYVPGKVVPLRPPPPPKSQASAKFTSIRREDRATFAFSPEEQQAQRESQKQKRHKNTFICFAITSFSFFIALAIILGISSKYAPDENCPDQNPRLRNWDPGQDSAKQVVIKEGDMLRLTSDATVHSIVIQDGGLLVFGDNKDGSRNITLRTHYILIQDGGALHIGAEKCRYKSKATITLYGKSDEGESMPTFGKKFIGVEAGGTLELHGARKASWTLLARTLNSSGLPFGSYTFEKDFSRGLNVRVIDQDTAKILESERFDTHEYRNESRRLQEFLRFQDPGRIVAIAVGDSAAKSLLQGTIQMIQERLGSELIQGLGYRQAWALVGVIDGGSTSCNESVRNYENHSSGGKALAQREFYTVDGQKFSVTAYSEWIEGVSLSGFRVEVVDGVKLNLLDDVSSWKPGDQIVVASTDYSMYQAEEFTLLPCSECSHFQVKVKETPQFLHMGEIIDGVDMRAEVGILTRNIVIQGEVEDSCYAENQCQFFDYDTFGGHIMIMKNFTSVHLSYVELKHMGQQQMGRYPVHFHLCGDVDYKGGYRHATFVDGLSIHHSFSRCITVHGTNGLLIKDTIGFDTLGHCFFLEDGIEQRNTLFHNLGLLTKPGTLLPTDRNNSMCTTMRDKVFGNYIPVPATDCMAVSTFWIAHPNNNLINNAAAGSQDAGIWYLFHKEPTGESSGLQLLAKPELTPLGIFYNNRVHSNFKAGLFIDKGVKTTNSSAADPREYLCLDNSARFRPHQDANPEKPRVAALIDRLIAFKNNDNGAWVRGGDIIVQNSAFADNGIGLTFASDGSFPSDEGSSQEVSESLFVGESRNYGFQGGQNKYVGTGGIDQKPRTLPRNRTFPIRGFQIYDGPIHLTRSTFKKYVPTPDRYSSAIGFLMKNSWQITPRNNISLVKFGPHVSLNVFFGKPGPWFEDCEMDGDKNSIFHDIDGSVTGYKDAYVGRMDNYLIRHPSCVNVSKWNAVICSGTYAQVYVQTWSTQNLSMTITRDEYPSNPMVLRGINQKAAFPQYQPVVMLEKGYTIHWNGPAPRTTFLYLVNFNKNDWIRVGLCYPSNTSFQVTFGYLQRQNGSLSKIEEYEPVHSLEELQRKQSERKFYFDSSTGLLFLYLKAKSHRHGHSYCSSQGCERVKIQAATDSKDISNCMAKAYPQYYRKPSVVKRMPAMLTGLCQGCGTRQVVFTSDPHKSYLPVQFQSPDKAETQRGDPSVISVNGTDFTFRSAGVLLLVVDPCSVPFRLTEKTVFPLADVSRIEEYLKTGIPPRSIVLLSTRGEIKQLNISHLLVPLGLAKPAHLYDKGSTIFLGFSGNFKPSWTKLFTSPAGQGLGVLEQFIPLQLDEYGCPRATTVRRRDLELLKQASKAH
# Chain of UniProt Q92828 (Q92828 whole entry, looked up): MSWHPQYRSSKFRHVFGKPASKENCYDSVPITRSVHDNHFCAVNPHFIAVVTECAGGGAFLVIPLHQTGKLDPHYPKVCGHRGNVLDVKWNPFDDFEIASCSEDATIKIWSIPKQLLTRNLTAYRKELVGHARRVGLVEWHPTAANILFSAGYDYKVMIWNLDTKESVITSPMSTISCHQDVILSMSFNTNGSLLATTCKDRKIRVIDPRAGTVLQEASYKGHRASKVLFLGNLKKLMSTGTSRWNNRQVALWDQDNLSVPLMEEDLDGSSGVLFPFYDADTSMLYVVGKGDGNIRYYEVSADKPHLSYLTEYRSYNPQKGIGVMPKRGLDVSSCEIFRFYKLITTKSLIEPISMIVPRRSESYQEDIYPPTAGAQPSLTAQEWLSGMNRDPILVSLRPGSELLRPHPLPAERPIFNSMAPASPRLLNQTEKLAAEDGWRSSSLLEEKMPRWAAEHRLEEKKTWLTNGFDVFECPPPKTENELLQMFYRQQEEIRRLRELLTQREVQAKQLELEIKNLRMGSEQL
# Chain of UniProt O95628 (O95628 whole entry, looked up): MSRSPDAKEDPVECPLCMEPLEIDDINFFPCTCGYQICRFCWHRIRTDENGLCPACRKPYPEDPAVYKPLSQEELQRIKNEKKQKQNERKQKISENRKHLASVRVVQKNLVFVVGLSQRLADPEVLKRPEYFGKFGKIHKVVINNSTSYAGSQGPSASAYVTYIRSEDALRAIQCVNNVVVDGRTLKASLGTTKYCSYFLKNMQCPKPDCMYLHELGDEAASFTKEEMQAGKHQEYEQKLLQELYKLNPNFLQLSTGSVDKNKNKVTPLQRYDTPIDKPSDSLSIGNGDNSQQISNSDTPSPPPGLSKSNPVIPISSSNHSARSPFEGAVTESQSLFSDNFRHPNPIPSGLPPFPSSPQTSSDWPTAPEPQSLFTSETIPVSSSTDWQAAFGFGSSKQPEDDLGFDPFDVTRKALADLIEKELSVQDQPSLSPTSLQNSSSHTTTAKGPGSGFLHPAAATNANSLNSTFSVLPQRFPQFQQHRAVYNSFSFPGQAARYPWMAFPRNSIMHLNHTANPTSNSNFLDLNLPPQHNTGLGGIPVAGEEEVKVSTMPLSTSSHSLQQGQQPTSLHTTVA
# Chain of UniProt A8MTT3 (A8MTT3 whole entry, looked up): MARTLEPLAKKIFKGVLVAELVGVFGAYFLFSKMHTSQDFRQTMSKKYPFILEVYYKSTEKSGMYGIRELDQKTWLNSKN
# Chain of UniProt Q14194 (Q14194 whole entry, looked up): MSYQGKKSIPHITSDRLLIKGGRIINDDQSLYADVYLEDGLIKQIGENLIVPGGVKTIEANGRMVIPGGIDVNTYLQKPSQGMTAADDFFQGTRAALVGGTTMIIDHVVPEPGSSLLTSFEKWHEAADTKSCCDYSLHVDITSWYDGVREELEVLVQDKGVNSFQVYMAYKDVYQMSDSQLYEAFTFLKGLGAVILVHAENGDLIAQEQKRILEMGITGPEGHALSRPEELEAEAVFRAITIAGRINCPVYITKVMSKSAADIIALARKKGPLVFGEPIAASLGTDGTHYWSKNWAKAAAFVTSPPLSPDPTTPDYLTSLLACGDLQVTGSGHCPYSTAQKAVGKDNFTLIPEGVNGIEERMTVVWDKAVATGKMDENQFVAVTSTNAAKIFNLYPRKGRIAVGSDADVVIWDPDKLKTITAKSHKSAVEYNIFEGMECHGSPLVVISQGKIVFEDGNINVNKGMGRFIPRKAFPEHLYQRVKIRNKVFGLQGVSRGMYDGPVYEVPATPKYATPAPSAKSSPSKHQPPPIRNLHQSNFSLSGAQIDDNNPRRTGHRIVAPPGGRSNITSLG
# Chain of UniProt O60583 (O60583 whole entry, looked up): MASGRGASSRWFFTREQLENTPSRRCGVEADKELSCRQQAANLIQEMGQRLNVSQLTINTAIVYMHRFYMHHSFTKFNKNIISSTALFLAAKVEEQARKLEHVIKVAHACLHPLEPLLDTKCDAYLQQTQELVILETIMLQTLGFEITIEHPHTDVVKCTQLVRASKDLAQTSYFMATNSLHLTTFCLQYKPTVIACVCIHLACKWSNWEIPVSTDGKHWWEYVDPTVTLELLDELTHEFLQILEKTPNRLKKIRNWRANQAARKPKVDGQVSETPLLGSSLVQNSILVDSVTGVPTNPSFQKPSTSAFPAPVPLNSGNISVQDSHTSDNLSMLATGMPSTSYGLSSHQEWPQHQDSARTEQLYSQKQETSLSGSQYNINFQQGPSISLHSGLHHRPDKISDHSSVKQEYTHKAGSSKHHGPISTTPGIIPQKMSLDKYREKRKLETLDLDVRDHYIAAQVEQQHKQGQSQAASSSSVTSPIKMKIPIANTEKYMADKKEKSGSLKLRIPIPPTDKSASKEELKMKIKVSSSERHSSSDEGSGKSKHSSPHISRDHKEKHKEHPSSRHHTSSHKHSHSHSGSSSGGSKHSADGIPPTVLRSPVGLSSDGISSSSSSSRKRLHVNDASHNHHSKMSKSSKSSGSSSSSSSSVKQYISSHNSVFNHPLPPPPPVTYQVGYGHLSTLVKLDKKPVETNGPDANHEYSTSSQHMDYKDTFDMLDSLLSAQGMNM
# Chain of UniProt P55210 (P55210 whole entry, looked up): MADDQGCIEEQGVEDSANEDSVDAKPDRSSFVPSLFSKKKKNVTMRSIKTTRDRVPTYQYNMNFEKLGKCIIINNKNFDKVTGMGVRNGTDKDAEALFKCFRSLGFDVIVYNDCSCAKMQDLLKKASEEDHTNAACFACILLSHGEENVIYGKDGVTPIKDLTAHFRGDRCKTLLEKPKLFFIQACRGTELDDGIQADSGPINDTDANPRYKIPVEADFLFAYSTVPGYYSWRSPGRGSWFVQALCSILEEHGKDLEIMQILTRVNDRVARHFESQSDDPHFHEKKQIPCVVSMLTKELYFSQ
# Chain of UniProt Q9UBY8 (Q9UBY8 whole entry, looked up): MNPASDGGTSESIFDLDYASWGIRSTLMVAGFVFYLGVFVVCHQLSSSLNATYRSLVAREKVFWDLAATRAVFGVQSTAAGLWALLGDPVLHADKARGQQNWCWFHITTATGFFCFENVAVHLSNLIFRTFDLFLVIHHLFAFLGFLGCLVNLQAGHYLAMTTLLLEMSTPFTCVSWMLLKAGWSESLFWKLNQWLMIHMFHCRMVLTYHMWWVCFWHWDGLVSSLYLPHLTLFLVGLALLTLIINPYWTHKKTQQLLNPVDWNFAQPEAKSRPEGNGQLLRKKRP
row,Target,log2 fold change
1,CCND3 (UniProt P30281),-0.016 (inactive)
2,CORO2A (UniProt Q92828),0.015 (inactive)
3,CFAP58 (UniProt Q5T655),0.009 (inactive)
4,CLPTM1L (UniProt G5E9Z2),0.176 (inactive)
5,CLCN5 isoform 2 (UniProt P51795),0.048 (inactive)
6,CNN1 (UniProt P51911),0.22 (inactive)
7,CNOT4 isoform 9 (UniProt O95628),0.067 (inactive)
8,CCNT2 (UniProt O60583),-0.117 (inactive)
9,CCNDBP1 (UniProt O95273),-0.017 (inactive)
10,CDC25B isoform 4 (UniProt P30305),-0.022 (inactive)
11,COMMD3-BMI1 (UniProt R4GMX3),-0.032 (inactive)
12,"CCDC187, A0A1W2PQX5",-0.106 (inactive)
13,CEBPZOS (UniProt A8MTT3),0.014 (inactive)
14,CEMIP2 (UniProt Q9UHN6),0.002 (inactive)
15,CLN8 (UniProt Q9UBY8),-0.662 (active)
16,CASP7 isoform 3 (UniProt P55210),-0.401 (inactive)
17,CKS2 (UniProt P33552),0.048 (inactive)
18,CRMP1 isoform 2 (UniProt Q14194),-0.035 (inactive)
